Data taken from the supplement of paper PMC10849652.
About 7,900 targets were measured; listed, in parts, are those with a hit and a random draw of the rest. About 0.6% of all pairs of compound and target were hits. Values without a mark were called inactive.

Assays:
Experiment in all cases: log2 fold change, soluble protein after heating vs DMSO (PISA); higher = thermal stabilisation; K562 cells, 10 uM, 30 min; active = over 0.2 and 3.5 SD of the protein, either way, in both replicates (recomputed)
[1] = compound: COC1=CC=C(C=C1)CN2C=CC3=C2C=C(C=C3)C(=O)NO
In short: (§1)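 K562 cells (2×10^6 cells/mL) were treated with 10 μM compound for 30 min, and aliquots were heated for 3 min over 48°C-58°C. Pooled aliquots were extracted in PBS with 0.5% NP-40 at 4°C, and the supernatant after 21,000xg for 90 min was measured by TMTpro 16plex LC-MS/MS with channel sums equalised. Reported thermal stability, relative to control samples and from duplicates, is a log2 fold change.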

filanesib = compound: CON(C)C(=O)N1N=C(c2cc(F)ccc2F)S[C@@]1(CCCN)c1ccccc1 [filanesib]
In short: as §1

zotarolimus = compound: CO[C@H]1C[C@@H]2CC[C@@H](C)[C@@](O)(O2)C(=O)C(=O)N2CCCC[C@H]2C(=O)O[C@H]([C@H](C)C[C@@H]2CC[C@H](n3cnnn3)[C@H](OC)C2)CC(=O)[C@H](C)/C=C(\C)[C@@H](O)[C@@H](OC)C(=O)[C@H](C)C[C@H](C)/C=C/C=C/C=C/1C [zotarolimus]
In short: as §1

idasanutlin = compound: COc1cc(C(=O)O)ccc1NC(=O)[C@@H]1N[C@@H](CC(C)(C)C)[C@](C#N)(c2ccc(Cl)cc2F)[C@H]1c1cccc(Cl)c1F [idasanutlin]
In short: as §1

alisertib = compound: COc1cc(Nc2ncc3c(n2)-c2ccc(Cl)cc2C(c2c(F)cccc2OC)=NC3)ccc1C(=O)O [alisertib]
In short: as §1

[2] = compound: COc1cc2nc(-c3cc(F)ccc3O)nc(N[C@@H]3CNC[C@H]3C(C)(C)O)c2cc1OC
In short: as §1

gefitinib = compound: COc1cc2ncnc(Nc3ccc(F)c(Cl)c3)c2cc1OCCCN1CCOCC1 [gefitinib]
In short: as §1

[3] = compound: COc1cccc2cc(-c3nc([C@H]4CC[C@H](C(=O)O)CC4)n4ncnc(N)c34)[nH]c12
In short: as §1

lapatinib = compound: CS(=O)(=O)CCNCc1ccc(-c2ccc3ncnc(Nc4ccc(OCc5cccc(F)c5)c(Cl)c4)c3c2)o1 [lapatinib]
In short: as §1

pictilisib = compound: CS(=O)(=O)N1CCN(Cc2cc3nc(-c4cccc5[nH]ncc45)nc(N4CCOCC4)c3s2)CC1 [pictilisib]
In short: as §1

Sequence of UniProt Q9NV66 (Q9NV66 whole entry, looked up): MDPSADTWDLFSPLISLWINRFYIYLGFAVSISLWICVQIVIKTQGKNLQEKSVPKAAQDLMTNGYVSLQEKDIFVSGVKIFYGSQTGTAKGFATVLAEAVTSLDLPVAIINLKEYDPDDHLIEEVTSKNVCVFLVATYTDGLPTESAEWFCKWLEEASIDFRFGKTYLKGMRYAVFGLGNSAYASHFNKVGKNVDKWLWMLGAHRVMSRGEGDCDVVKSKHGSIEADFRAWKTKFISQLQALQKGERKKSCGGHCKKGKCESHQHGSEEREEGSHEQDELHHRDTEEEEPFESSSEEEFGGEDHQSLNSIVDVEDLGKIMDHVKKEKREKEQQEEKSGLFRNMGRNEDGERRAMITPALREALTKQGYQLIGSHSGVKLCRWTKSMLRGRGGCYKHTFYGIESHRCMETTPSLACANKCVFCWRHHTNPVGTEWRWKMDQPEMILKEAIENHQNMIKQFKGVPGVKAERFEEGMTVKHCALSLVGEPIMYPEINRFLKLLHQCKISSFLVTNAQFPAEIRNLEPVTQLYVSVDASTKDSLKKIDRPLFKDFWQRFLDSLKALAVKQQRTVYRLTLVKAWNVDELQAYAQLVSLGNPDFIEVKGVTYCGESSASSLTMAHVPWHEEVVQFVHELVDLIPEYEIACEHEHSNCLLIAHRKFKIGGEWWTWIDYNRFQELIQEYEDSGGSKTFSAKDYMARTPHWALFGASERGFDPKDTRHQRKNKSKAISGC
Sequence of UniProt P57081 (P57081 whole entry, looked up): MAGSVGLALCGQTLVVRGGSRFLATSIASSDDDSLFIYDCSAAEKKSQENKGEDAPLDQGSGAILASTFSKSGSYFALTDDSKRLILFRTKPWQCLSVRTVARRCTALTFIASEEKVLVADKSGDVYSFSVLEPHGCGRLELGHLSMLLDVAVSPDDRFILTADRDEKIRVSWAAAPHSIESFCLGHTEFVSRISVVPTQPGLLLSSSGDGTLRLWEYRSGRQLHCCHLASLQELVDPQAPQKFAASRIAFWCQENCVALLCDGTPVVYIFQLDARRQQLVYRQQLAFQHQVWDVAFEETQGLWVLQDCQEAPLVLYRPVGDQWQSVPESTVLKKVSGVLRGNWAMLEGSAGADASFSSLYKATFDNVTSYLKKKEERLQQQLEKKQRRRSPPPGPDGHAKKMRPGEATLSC
Sequence of UniProt Q96LJ8 (Q96LJ8 whole entry, looked up): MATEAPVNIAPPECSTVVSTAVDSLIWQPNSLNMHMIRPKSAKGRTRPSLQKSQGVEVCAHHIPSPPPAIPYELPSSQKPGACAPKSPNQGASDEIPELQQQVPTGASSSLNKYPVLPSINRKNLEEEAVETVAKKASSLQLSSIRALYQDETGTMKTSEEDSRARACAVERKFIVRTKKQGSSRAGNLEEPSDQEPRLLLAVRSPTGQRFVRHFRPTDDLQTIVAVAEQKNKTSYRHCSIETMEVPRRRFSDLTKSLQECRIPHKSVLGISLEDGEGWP
Sequence of UniProt P18887 (P18887 whole entry, looked up): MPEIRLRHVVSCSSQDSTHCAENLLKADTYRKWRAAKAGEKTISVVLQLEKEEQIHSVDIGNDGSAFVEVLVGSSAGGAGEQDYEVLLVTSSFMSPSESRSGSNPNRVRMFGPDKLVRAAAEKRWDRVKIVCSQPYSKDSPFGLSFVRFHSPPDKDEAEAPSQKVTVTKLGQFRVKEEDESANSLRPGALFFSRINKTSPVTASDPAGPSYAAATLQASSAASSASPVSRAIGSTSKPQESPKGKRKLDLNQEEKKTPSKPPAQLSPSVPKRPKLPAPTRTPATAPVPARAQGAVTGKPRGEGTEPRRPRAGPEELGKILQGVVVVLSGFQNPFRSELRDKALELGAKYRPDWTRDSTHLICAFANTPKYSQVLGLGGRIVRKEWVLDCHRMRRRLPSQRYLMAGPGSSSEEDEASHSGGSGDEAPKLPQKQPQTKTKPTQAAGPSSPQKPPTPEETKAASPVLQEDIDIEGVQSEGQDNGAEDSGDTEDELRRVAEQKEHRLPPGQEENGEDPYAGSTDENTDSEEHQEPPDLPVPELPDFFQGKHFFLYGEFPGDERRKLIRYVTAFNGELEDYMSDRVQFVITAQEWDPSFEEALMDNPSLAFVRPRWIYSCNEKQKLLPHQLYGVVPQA
Sequence of UniProt Q9HAV4 (Q9HAV4 whole entry, looked up): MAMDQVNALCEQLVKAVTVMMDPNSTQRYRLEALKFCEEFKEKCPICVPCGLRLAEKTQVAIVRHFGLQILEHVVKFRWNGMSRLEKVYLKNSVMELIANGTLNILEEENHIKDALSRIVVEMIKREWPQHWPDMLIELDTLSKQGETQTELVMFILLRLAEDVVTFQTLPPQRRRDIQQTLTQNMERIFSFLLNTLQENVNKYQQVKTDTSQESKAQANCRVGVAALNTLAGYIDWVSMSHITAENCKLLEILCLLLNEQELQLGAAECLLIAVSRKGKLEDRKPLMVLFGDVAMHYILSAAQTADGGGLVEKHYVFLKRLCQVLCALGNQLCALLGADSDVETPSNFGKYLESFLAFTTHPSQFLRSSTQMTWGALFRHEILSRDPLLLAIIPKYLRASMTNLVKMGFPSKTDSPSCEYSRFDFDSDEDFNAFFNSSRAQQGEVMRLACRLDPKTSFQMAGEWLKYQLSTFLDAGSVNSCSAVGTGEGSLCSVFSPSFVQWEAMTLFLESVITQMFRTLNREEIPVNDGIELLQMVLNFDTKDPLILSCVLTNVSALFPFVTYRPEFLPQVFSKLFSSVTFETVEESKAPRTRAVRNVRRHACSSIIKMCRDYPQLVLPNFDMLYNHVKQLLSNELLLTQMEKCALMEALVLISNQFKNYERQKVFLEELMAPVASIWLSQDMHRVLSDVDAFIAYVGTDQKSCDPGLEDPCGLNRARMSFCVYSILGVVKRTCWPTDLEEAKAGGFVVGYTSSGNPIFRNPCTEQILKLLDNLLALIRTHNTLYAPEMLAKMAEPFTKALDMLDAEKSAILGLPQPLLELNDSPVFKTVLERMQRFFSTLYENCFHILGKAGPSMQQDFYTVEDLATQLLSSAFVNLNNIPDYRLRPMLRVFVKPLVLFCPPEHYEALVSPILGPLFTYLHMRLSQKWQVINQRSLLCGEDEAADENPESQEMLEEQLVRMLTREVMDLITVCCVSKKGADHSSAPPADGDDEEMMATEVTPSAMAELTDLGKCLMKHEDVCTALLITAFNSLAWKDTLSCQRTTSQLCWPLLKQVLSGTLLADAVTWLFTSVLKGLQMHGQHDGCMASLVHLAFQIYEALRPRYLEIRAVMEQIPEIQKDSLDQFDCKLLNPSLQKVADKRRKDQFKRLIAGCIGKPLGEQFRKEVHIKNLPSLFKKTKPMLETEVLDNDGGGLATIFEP
Sequence of UniProt Q969T4 (Q969T4 whole entry, looked up): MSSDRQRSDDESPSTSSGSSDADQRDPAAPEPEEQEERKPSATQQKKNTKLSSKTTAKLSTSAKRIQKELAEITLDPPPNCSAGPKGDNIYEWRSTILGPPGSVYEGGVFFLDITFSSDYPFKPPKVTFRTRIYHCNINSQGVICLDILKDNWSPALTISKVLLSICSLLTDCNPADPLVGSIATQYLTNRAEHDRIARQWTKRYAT
Sequence of UniProt Q53S58 (Q53S58 whole entry, looked up): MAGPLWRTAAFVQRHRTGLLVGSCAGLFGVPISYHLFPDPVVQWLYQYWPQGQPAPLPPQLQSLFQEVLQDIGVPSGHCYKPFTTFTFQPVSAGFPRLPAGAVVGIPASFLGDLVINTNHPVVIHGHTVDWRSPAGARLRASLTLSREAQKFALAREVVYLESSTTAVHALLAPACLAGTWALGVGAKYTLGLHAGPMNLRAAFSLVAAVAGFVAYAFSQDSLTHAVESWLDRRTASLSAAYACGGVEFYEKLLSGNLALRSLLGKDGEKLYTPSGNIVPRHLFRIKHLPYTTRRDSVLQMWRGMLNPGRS
Sequence of UniProt Q6NUQ4 (Q6NUQ4 whole entry, looked up): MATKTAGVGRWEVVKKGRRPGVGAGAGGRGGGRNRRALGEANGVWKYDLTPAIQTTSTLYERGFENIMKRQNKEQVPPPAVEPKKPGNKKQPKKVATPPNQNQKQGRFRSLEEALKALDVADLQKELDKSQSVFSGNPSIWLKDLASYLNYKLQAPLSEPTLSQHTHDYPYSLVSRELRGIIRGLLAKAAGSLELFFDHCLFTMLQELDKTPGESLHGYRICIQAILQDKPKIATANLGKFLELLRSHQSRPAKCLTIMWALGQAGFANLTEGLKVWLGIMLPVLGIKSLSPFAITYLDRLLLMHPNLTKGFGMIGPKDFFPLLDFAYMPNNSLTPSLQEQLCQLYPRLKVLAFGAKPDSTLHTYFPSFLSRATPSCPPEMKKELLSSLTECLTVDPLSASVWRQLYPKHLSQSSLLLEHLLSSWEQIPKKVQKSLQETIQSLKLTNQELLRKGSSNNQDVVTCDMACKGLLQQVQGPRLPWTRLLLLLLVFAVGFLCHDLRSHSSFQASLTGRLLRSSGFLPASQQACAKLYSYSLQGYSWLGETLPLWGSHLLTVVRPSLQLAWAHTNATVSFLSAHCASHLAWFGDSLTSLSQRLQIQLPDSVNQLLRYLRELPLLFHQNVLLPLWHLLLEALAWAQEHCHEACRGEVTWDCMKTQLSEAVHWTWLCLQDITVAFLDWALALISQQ
Sequence of UniProt Q9NZ09 (Q9NZ09 whole entry, looked up): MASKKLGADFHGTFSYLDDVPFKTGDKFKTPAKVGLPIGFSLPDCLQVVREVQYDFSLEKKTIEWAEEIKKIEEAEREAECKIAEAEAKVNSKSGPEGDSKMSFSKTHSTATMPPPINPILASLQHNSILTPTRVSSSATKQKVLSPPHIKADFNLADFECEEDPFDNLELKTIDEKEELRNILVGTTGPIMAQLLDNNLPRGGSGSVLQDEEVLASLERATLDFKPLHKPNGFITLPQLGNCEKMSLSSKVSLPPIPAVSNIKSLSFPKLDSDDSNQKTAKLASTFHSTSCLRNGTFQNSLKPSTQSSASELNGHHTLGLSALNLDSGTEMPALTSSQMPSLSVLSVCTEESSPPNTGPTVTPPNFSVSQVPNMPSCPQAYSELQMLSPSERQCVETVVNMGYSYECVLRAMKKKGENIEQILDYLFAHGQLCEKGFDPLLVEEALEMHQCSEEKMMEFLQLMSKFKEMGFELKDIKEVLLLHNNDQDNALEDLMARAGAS

Target | log2 fold change [1] | log2 fold change (filanesib) | log2 fold change (zotarolimus) | log2 fold change (idasanutlin) | log2 fold change (alisertib) | log2 fold change [2] | log2 fold change (gefitinib) | log2 fold change [3] | log2 fold change (lapatinib) | log2 fold change (pictilisib)
VPS11 (UniProt Q9H270) | -0.019 | -0.038 | 0.053 | -0.063 | -0.022 | -0.032 | -0.005 | -0.041 | -0.045 | -0.013
UBE3B (UniProt Q7Z3V4) | 0.03 | 0.058 | 0.086 | 0.065 | – | 0.247 | -0.037 | – | 0.212 | –
TRAM1 (UniProt Q15629) | -0.188 | -0.218 | -0.103 | -0.119 | -0.067 | 0.24 | -0.066 | 0.005 | -0.092 | -0.163
TNNC2 (UniProt P02585) | -0.037 | 0.038 | -0.006 | 0.007 | -0.172 | 0.014 | 0.008 | 0.045 | -0.027 | 0.025
TYW1 (UniProt Q9NV66) | -0.16 | -0.01 | 0.019 | -0.023 | 0 | 0.095 | 0.013 | -0.006 | 0 | -0.147
TRAPPC2L (UniProt Q9UL33) | -0.102 | -0.05 | 0.098 | -0.026 | -0.029 | 0.03 | 0 | -0.062 | 0.088 | -0.018
TOM1 isoform 2 (UniProt O60784) | -0.118 | -0.031 | -0.001 | 0.056 | -0.002 | -0.039 | -0.031 | 0 | 0.014 | -0.154
VKORC1 (UniProt Q9BQB6) | 0.079 | -0.077 | 0.022 | -0.089 | 0.016 | -0.019 | -0.05 | -0.144 | -0.06 | -0.021
UBAP1 isoform 4 (UniProt Q9NZ09) | -0.018 | 0.078 | 0.045 | -0.014 | -0.034 | -0.017 | 0.088 | -0.018 | 0.23 | -0.005
UBAP2L isoform 5 (UniProt Q14157) | -0.026 | -0.014 | -0.03 | -0.047 | -0.034 | 0 | -0.019 | 0.012 | 0 | -0.015
XPNPEP1 isoform 3 (UniProt Q9NQW7) | 0.006 | -0.121 | 0.026 | -0.023 | 0.028 | -0.009 | 0.004 | 0.038 | 0.01 | 0.068
TMEM177 (UniProt Q53S58) | -0.037 | -0.115 | 0.019 | -0.077 | -0.199 | -0.154 | 0.077 | 0.086 | -0.016 | 0.151
TRMT10A (UniProt Q8TBZ6) | -0.195 | -0.134 | 0.054 | -0.081 | 0.048 | -0.006 | -0.025 | 0.028 | 0.03 | 0.093
WDR37 isoform 2 (UniProt Q9Y2I8) | 0.033 | 0.117 | -0.063 | 0.081 | -0.018 | 0.034 | -0.006 | -0.029 | 0.035 | 0.046
TMEM214 (UniProt Q6NUQ4) | -0.003 | 0.185 | -0.013 | -0.045 | -0.041 | 0.282 (active) | -0.012 | -0.111 | 0.046 | -0.055
UBE2E3 (UniProt Q969T4) | -0.077 | -0.046 | -0.013 | -0.075 | -0.045 | 0.108 | -0.076 | 0.022 | -0.021 | 0.089

Target | log2 fold change [1] | log2 fold change (filanesib) | log2 fold change (zotarolimus) | log2 fold change (idasanutlin) | log2 fold change (alisertib) | log2 fold change [2] | log2 fold change (gefitinib) | log2 fold change [3] | log2 fold change (lapatinib) | log2 fold change (pictilisib)
UTP3 (UniProt Q9NQZ2) | -0.058 | 0.368 | 0.125 | 0.26 | -0.09 | -0.074 | – | -0.067 | 0.204 | -0.06
TOM1L1 (UniProt O75674) | -0.006 | 0.06 | 0.008 | -0.142 | -0.073 | 0.061 | 0.056 | -0.051 | -0.007 | -0.076
XPO5 (UniProt Q9HAV4) | 0.019 | -0.122 | 0.023 | -0.055 | -0.008 | -0.068 | -0.008 | -0.052 | -0.004 | -0.034
WASHC3 (UniProt Q9Y3C0) | 0.108 | -0.061 | 0.001 | 0.068 | 0.077 | 0.002 | -0.014 | 0.042 | -0.029 | 0.05
VWA8 (UniProt A3KMH1) | -0.025 | -0.052 | -0.027 | -0.119 | -0.037 | 0.006 | 0.011 | 0.077 | 0 | 0.01
UBA52 (UniProt P62987) | 0 | 0.519 | -0.171 | 0.308 | -0.131 | -0.203 | – | -0.275 | 0.141 | -0.177
UBXN10 (UniProt Q96LJ8) | 0.059 | 0.038 | -0.049 | – | 0.016 | -0.071 | -0.079 | -0.11 | 0.097 | -0.008
UBIAD1 (UniProt Q9Y5Z9) | -0.063 | -0.038 | -0.246 | -0.039 | -0.054 | -0.008 | 0.077 | 0.013 | 0.082 | 0.103
TTC33 (UniProt Q6PID6) | 0.094 | 0.031 | -0.113 | -0.039 | 0.071 | 0.082 | – | 0.086 | -0.15 | -0.093
TMEM184C (UniProt Q9NVA4) | -0.006 | 0.162 | -0.11 | -0.112 | 0.059 | – | -0.043 | 0.077 | – | 0.162
USP25 isoform 3 (UniProt Q9UHP3) | -0.011 | 0.037 | 0.014 | -0.039 | 0.027 | 0.004 | 0.032 | 0.022 | 0.001 | 0.018
WDHD1 (UniProt O75717) | 0.013 | -0.003 | 0.031 | 0.005 | 0.036 | 0.011 | 0.013 | -0.012 | 0.006 | -0.015
TOM1L2 (UniProt Q6ZVM7) | -0.04 | 0.029 | -0.036 | -0.002 | – | – | 0.028 | – | – | –
XRCC1 (UniProt P18887) | -0.129 | 0.088 | -0.018 | -0.045 | – | – | – | – | – | -0.065
WDR4 (UniProt P57081) | 0.017 | -0.022 | 0.004 | -0.096 | -0.059 | -0.058 | -0.01 | 0.049 | 0.206 | 0.131
